The results in this text go back to PubChem BioAssay (NCATS).

Each structure is given as a SMILES string. Inconclusive results are not listed. Values without a mark were called inactive. Calls of active or inactive are those of the source. The call rests on the fitted dose curve; in most records, active means well fitted cell-killing curve with a large enough effect; inconclusive means small, poorly fitted or top-dose-only effect, or effect the other way; inactive means no such curve, though single readings can be large or run the other way.

The nature of experiment [1]: Viability qHTS for spleen associated tyrosine kinase inhibitor (SYKi) naive MV4-11 cells (AID 1963823). Further: nearly all actives have a fitted effect of over 40% in size. The conditions noted are these: MV4-11 AML viability, CellTiter-Glo luminescence, 72 h; series mostly up to 45 µM. In a few lines:
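Viability of MV4-11 AML cells lacking prior SYK inhibitor exposure is scored by CellTiter-Glo luminescence following 72 hr compound incubation at 37 C, 5% CO2, seeded at 500 cells per well.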
On the technique in general: qHTS replaces the single test concentration by a dilution series.

Experiment [2] can be described thus: Viability qHTS for spleen associated tyrosine kinase inhibitor (SYKi) drug resistant MV4-11 cells (AID 1963824). Further: nearly all actives have a fitted effect of over 35% in size. The conditions noted are these: SYKi-resistant MV4-11 viability, CellTiter-Glo, 72 h; series mostly up to 45 µM. In a few lines: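 SYK-inhibitor-resistant MV4-11 AML cells were seeded at 500 per well onto compound and cultured 72 hours (37 °C, 5% CO2). CellTiter-Glo was then added, and after 10 min at room temperature, luminescence gave viability.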
Potency means the concentration at half of the fitted maximal effect.

For the compound `CN1c2c(nc(N)[nH]c2=O)NC[C@@H]1CNc1ccc(C(=O)N[C@@H](CCC(=O)O)C(=O)O)cc1`, the Potency entry in experiment [1] and in experiment [2] was “inactive” throughout.

`CC(=O)N[C@H]1CCN(c2ccc(C3=NOC(CN[S+](=O)([O-])C(C)C)C3)cc2F)C1` (stereo partly drawn): the Potency result in experiment [1] is “inactive”. Moreover, the Potency in experiment [2] is 13 µM (active).

`C[C@@H]1O[C@@H](OC(=O)Cc2ccccc2)[C@H](O)[C@H](O)[C@H]1O`: the Potency entry in experiment [1] and in experiment [2] was “inactive” throughout.

Take `CCCCCCCCCCCCC/C=C/[C@@H](O)[C@H](CO)N(C)C`: the viability (% of control) in experiment [1] is 70.8% [at 4.97 µM]. The viability, % of control in experiment [2] is 82.6% [at 4.97 µM].

On to `COc1ccc(O[C@@H]2O[C@H](CO)[C@@H](O)[C@H](O)[C@H]2O)cc1OC`, for which the Potency entry in experiment [1] and in experiment [2] was “inactive” in each case.

With `CC(=O)c1c(O)cc2cccc3c2c1CC(C)(O)O3` (stereo not drawn), the Potency result in experiment [1] and in experiment [2] was “inactive” throughout.

On to `CC[C@H](/C=C/[C@@H](C)[C@H]1CC[C@H]2[C@@H]3CC=C4C[C@@H](O)CC[C@]4(C)[C@H]3CC[C@]12C)C(C)C`, for which the viability (% of control) in experiment [1] is 82.1% [at 4.97 µM]. In experiment [2], the viability, % of control was 108% [at 4.97 µM].

Consider `CC1=C(COC2OC(CO)C(O)C(O)C2O)C(C(CO)C(=O)O)CC1` (stereo not drawn), for which the Potency entry in experiment [1] and in experiment [2] was “inactive” throughout.

`C[C@@H]1O[C@@H](O[C@H]2[C@@H]3C=CO[C@@H](O[C@@H]4O[C@H](CO)[C@@H](O)[C@H](O)[C@H]4O)[C@@H]3[C@@]3(CO)O[C@@H]23)[C@H](OC(=O)/C=C/c2ccc(O)c(O)c2)[C@H](O)[C@H]1O`: the Potency result in experiment [1] and in experiment [2] was “inactive” each time.

As for `CC1=CC(=O)CC(C)(C)C1(O)CCC(C)O` (stereo not drawn), the Potency entry in experiment [1] and in experiment [2] was “inactive” throughout.

As to `COc1cc(C2OCC3(O)C(c4ccc(O[C@@H]5O[C@H](CO)[C@@H](O)[C@H](O)[C@H]5O)c(OC)c4)OCC23O)ccc1O` (stereo partly drawn), the Potency entry in experiment [1] and in experiment [2] was “inactive” throughout.

For the compound `COc1ccc2c3c1O[C@H]1C[C@@H](O)C=C[C@@]31CCN(C)C2`, the Potency entry in experiment [1] and in experiment [2] was “inactive” in each case.

In the case of `N=C(N)c1ccc2nc(-c3cc(CC(=O)N[C@@H](CC(=O)O)C(=O)O)cc(-c4cc(S(N)(=O)=O)ccc4O)c3O)[nH]c2c1`, the Potency entry in experiment [1] and in experiment [2] was “inactive” throughout.

For the compound `CCNC(=O)[C@@H]1CCCN1C(=O)[C@H](CCCN=C(N)N)NC(=O)[C@H](CC(C)C)NC(=O)[C@@H](C)NC(=O)[C@H](Cc1ccc(O)cc1)NC(=O)[C@H](CO)NC(=O)[C@H](Cc1c[nH]c2ccccc12)NC(=O)[C@H](Cc1cnc[nH]1)NC(=O)[C@@H]1CCC(=O)N1`, the Potency entry in experiment [1] and in experiment [2] was “inactive” in each case.

`C=C[C@@]1(C)CC(=O)C2[C@](C)(O1)[C@@H](OC(C)=O)[C@@H](O)[C@H]1C(C)(C)CCC[C@]21C` (stereo partly drawn): in experiment [1], the viability (% of control) is 97.8% [at 9.25 µM]. Besides, the viability, % of control in experiment [2] was 89.7% [at 9.25 µM].

With `CCOC(=O)C1=C(N)Oc2ccc(Cl)cc2C1C(C#N)C(=O)OCC` (stereo not drawn), the Potency result in experiment [1] and in experiment [2] was “inactive” each time.

On to `C/C=C(\C)C(=O)OCC1OC(OC2OC(CO)C(O)C(O)C2O)C(O)C(O)C1O` (stereo not drawn), for which the Potency result in experiment [1] and in experiment [2] was “inactive” throughout.

As to `CC/C=C/C(O)C(O)C1=C(C)C(=O)C2(O1)C(=O)NC(OC)(C(=O)c1ccccc1)C2O` (stereo not drawn), the Potency result in experiment [1] and in experiment [2] was “inactive” each time.

`CC(=O)O[C@H]1[C@@H](O)[C@H](O[C@H]2[C@@H]3C=CO[C@@H](O[C@H]4O[C@@H](CO)[C@H](O)[C@@H](O)[C@@H]4O)[C@@H]3[C@@]3(CO)O[C@@H]23)O[C@@H](C)[C@@H]1OC(=O)/C=C/c1ccccc1`: the Potency entry in experiment [1] and in experiment [2] was “inactive” in each case.

Take `COc1cc(/C=C2\CCCN([C@@H](C)c3ccc(F)cc3)C2=O)ccc1-n1cnc(C)c1`: the Potency in experiment [1] is 9.2 µM (active); in experiment [2], 5.17 µM (active).

On to `COc1cccc(C(=O)NCCNc2nc3cc(C)cc(C)c3cc2C#N)c1`, for which the Potency entry in experiment [1] and in experiment [2] was “inactive” in each case.

For the compound `O=C(OC1C=C(CO)C2C(OC3OC(CO)C(O)C(O)C3O)OC=CC12)c1ccc(O)cc1` (stereo not drawn), the Potency result in experiment [1] and in experiment [2] was “inactive” each time.

For `Cc1c(-c2ccnc(Nc3cc(Br)cc(C(F)(F)F)c3)n2)sc(=O)n1C`, the Potency result in experiment [1] and in experiment [2] was “inactive” throughout.

For `CCN(CC)CC1CCN(c2ncc3ncnc(Nc4ccc(F)c(Cl)c4)c3n2)CC1`, the Potency in experiment [1] and in experiment [2] was 2.91 µM (active) throughout.

With `N#Cc1cc([N+](=O)[O-])c2sc(C(N)=O)[n+]([O-])c2c1`, the Potency is 1.84 µM (active) in experiment [1] and 1.64 µM (active) in experiment [2].

Consider `C=C1CC[C@H]2[C@@](C)(CCC[C@@]2(C)C(=O)O)[C@@H]1CCC(C)CCO` (stereo partly drawn), for which the Potency entry in experiment [1] and in experiment [2] was “inactive” each time.

Turning to `CC1(C)CC2C3=CCC4C5(C)CCC(OC6OC(CO)C(O)C(OC7OC(CO)C(O)C(OC8OC(CO)C(O)C(OC9OC(COC%10OC(CO)C(O)C(O)C%10O)C(O)C(O)C9O)C8O)C7O)C6O)C(C)(C)C5CCC4(C)C3(C)CCC2(C(=O)O)CC1O` (stereo not drawn), the viability (% of control) in experiment [1] is 81.7% [at 9.25 µM]. Also, the viability, % of control in experiment [2] was 99.5% [at 9.25 µM].

Take `C=C1CC[C@]2(C(=O)O[C@@H]3O[C@H](CO)[C@@H](O)[C@H](O)[C@H]3O)CC[C@]3(C)C(=CCC4[C@@]5(C)C[C@H](O)[C@@H](O[C@@H]6O[C@H](C(=O)O)[C@@H](O)[C@H](O)[C@H]6O)[C@](C)(C=O)C5CC[C@]43C)C2C1` (stereo partly drawn): the viability (% of control) in experiment [1] is 68.2% [at 9.25 µM]. Moreover, in experiment [2], the viability, % of control was 87.9% [at 9.25 µM].

As to `COc1cc(/C=C/C(=O)OC[C@H]2O[C@@](CO)(O[C@H]3O[C@H](CO)[C@@H](O)[C@H](O)[C@H]3O)[C@@H](OC(=O)/C=C/c3ccc(O)c(OC)c3)[C@@H]2O)ccc1O`, the Potency result in experiment [1] and in experiment [2] was “inactive” throughout.

On to `CC(O)C1NC(=O)C2CCCN2C1=O` (stereo not drawn), for which the Potency entry in experiment [1] and in experiment [2] was “inactive” each time.

Turning to `O=C(O)CCc1cccc(O)c1O[C@@H]1O[C@H](CO)[C@@H](O)[C@H](O)[C@H]1O`, the Potency result in experiment [1] and in experiment [2] was “inactive” in each case.

On to `NC(=O)NCCCC(NC(=O)Cc1ccccc1)C(=O)O` (stereo not drawn), for which the Potency entry in experiment [1] and in experiment [2] was “inactive” each time.

On to `C=C1CC[C@@H]2[C@@](C)(CO[C@@H]3O[C@H](CO)C(O)[C@H](O)C3O)[C@H](O)CC[C@@]2(C)[C@@H]1CC/C(C)=C/CO` (stereo partly drawn), for which, in experiment [1], the viability (% of control) is 93.2% [at 9.25 µM]. For the same compound, the viability, % of control in experiment [2] was 101% [at 9.25 µM].

With `CCN1CCN(c2ccc(Nc3ccc(-c4ccc(C(N)=O)cc4)n4ncnc34)cc2)CC1`, the figures for the Potency in experiment [1] and in experiment [2] were 0.517 µM (active) and 0.651 µM (active), respectively.

As for `CC1(C)CC[C@]2(C(=O)O[C@@H]3O[C@H](CO[C@@H]4O[C@H](CO)[C@@H](O)[C@H](O)[C@H]4O)[C@@H](O)[C@H](O[C@@H]4O[C@H](CO)[C@@H](O)[C@H](O)[C@H]4O)[C@H]3O)CC[C@]3(C)C(=CCC4[C@@]5(C)CC[C@H](O[C@@H]6OC[C@@H](O)[C@H](O)[C@H]6O)[C@@](C)(C(=O)O)C5CC[C@]43C)[C@@H]2C1` (stereo partly drawn), in experiment [1], the viability (% of control) is 83.1% [at 9.25 µM]. The viability, % of control in experiment [2] is 108% [at 9.25 µM].

As for `CCC(=O)OCC(=O)[C@@]1(OC(=O)CC)[C@@H](C)C[C@H]2[C@@H]3CCC4=CC(=O)C=C[C@]4(C)[C@@]3(F)[C@@H](O)C[C@@]21C`, the Potency in experiment [1] was 18.4 µM (active); in experiment [2] it was 20.6 µM (active).

Turning to `CNC(=O)[C@H]1O[C@@H](n2cnc3c(NCc4ccc(N)c(I)c4)ncnc32)[C@H](O)[C@@H]1O`, the viability (% of control) in experiment [1] is 77.1% [at 9.25 µM]. For the same compound, the viability, % of control in experiment [2] was 80.4% [at 9.25 µM].

For the compound `Oc1ccc(Nc2nc(-c3ccc(Cl)cc3)cs2)cc1`, the Potency is 5.8 µM (active) in experiment [1] and 2.06 µM (active) in experiment [2].

As to `CC(C)C[C@@H](C(=O)N[C@@H](Cc1ccc(OCc2ccccc2)cc1)C(=O)NC(C)(C)C)N(C)Cc1ccc(C(C)(C)C)cc1`, the Potency result in experiment [1] is “inactive”. Further, the Potency in experiment [2] was 3.66 µM (active).
